Shiga toxin inh: Shiga toxin inhibition. Vero cells, Shiga toxin protein synthesis inhibition reporter. inhibition, % at 38.7 µM. 290,000 tested, 9.2% active; in the data active means inhibition mostly above about 28%, no sharp cut-off; inactive means mostly below about 43%
LmPK inh: blocks Leishmania mexicana pyruvate kinase activity. Potency, µM (series often up to 57.5 µM), actives largely listed as inhibitors. AID 1721. 290,000 tested, 0.37% active. purified LmPK, Kinase-Glo ATP luminescence, 1 h
Target sequence (Q27686 whole entry, looked up): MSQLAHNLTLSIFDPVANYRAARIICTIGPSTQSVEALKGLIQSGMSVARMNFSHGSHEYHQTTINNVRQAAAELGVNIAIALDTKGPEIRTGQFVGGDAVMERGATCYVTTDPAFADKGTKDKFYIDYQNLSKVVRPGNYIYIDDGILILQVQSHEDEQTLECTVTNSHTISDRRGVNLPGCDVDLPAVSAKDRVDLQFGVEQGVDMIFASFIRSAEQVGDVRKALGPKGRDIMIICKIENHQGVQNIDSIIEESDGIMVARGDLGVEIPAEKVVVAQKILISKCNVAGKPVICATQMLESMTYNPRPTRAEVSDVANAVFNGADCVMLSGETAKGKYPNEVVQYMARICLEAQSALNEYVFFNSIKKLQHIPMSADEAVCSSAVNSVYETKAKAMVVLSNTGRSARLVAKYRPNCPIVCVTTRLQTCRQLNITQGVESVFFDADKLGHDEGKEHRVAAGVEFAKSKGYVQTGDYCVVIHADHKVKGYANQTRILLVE
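qHTS format; LmPK 0.1 nM; substrates PEP 0.5 mM and ADP 0.1 mM. One-hour room-temperature incubation, then coupled luciferase luminescence; 0.5 nM enzyme wells mark activation.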
Pf growth 96h: inhibits malaria parasite growth, 96 h. P. falciparum luciferase reporter growth, 96 h. Potency, µM (highest dose often 28.7 µM), most hits filed as inhibitors. 320,000 tested, 6.9% active. AID 504834
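Erythrocytes infected with luciferase-expressing P. falciparum were dispensed at 2% hematocrit and 0.05% parasitemia (final), then incubated with compounds 96 hours at 37 C in 5% CO2. Luminescence after detection reagent addition reported growth.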
Cycloheximide cs: counter-screen for Shiga toxin inhibitors: cycloheximide protein synthesis inhibition; AID 2314; max response, %; cell reporter, cycloheximide protein synthesis inhibition counterscreen; 300,000 tested, 12% active; in the data active means max response mostly above about 13%, no sharp cut-off; inactive means mostly below about 14%; further: read at 38.3 µM for the half of the compounds with a filed dose
Pf growth 48h: inhibits P. falciparum growth in the first generation, 48 h; P. falciparum luciferase growth in erythrocytes, 48 h; Potency, µM (doses to about 28.7 µM), hits mostly inhibitors; 310,000 tested, 5.9% active
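Growth was read as firefly luciferase luminescence after a 48 h, 37 C, 5% CO2 exposure of compounds to reporter-bearing P. falciparum cultures (0.1% parasitemia, 2% hematocrit final) in Albumax-supplemented RPMI 1640.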
Of the large screens only hits and unclear results are named; the others gave an inactive call. A selection: hits, their analogues and other compounds. The true share with any hit is near 22%. Unless noted, the call rests on the fitted dose curve; in most records, active means well fitted inhibition curve with a large enough effect; inconclusive means small, poorly fitted or top-dose-only effect, or another doubt; inactive means no such curve, though single readings can be large or run the other way.

O=C(/C=C/c1ccc(Cl)c(Cl)c1)N1CCOCC1	Shiga toxin inh 104, Pf growth 96h inconclusive, Cycloheximide cs 24
CC1=Nc2cc(C(=O)N3CCCC3)ccc2Sc2ccc(C)cc21	Pf growth 96h inconclusive, Pf growth 48h 9.28µM
CCOc1ccc(-c2nc(-c3ccccc3C)no2)cc1	Shiga toxin inh 95.9, LmPK inh inconclusive, Cycloheximide cs 67.8
CC(=O)c1cccc(NC(=O)NN2CCN(C)CC2)c1	none
N#Cc1cccc(-c2nnc(SCc3ccccc3C#N)o2)c1	Shiga toxin inh 89, Cycloheximide cs 46
O=C(NC(=S)Nc1ccccn1)c1cncc(Br)c1	Cycloheximide cs 41
O=C(NCCCNC(=O)c1cccs1)c1cccs1	none
COc1cc(/C=C(\CC(=O)O)c2nc3ccccc3s2)cc(OC)c1O	none
Nc1cccc2c1C(=O)N(C(=O)/C=C/c1ccc(F)cc1)C2=O	Shiga toxin inh 76, Cycloheximide cs 37
Cc1cc(/C=N\NC(=O)CC(=O)NC2CCCCC2)c(C)n1-c1cccc(Cl)c1Cl	Pf growth 96h 8.3µM
CC1(C(=O)O)CCC2(C)CCC3(C)C(=CC(=O)C4C5(C)CCC(O)C(C)(C)C5CCC43C)C2C1 (configuration not stated)	none (no result: Shiga toxin inh, LmPK inh, Cycloheximide cs)
Cc1ccc2c(c1)Cc1nc3ccccc3nc1-2	LmPK inh 18µM, Pf growth 96h inconclusive
Cc1ccc(Cn2c(C3CCCN3c3nc(C)cs3)nc3cc(C(F)(F)F)ccc32)cc1 (configuration not stated)	Pf growth 96h inconclusive, Pf growth 48h inconclusive
CCNC(=O)c1sc2cc(C)ccc2c1Cl	Shiga toxin inh 39, Pf growth 96h 13µM, Cycloheximide cs 25
Cn1nc([N+](=O)[O-])nc1Sc1ccc(Cl)cc1	Pf growth 48h inconclusive
O=C(CCSc1ccccc1Cl)Nc1cccc([N+](=O)[O-])c1	Shiga toxin inh 73, Cycloheximide cs 45
Cc1ccc(-c2nnc(N3CCN(C(=O)COc4ccccc4)CC3)c3ccccc23)cc1	Pf growth 96h 5.22µM (no result: Pf growth 48h)
Cc1ccc(COc2ccc3oc(-c4ccccc4)c(C(=O)O)c3c2)cc1	none (no result: LmPK inh, Pf growth 96h, Pf growth 48h)
CCNC(=O)/C(C#N)=C/c1c(N2CCN(c3ccccc3)CC2)nc2c(C)cccn2c1=O	Pf growth 96h inconclusive, Pf growth 48h inconclusive
COc1ccc(CCNCC(O)COc2cccc(Br)c2)cc1OC (configuration not stated)	Pf growth 96h 9.3µM, Pf growth 48h inconclusive
CCCN1CCC(NC(=S)Nc2ccc(C(=O)OCC)cc2)CC1	Pf growth 48h 11.7µM
O=C(CSc1ncnc2scc(-c3ccc(F)cc3)c12)c1ccc2c(c1)OCCO2	Cycloheximide cs 15.8
CCC(=O)N1CCc2cc(S(=O)(=O)NCCC(=O)Nc3cc(C)cc(C)c3)ccc21	Pf growth 48h inconclusive
COc1cc(SC)ccc1C(=O)Nc1cc(C)c(OCC(=O)N2CCOCC2)c(C)c1	Pf growth 96h inconclusive
CN(C)c1ccc([C@@H]2[C@@H]([N+](=O)[O-])[C@H]3C=Cc4ccccc4N3[C@H]2C(=O)c2ccc(Cl)cc2)cc1	Shiga toxin inh 21.6, Pf growth 96h inconclusive, Cycloheximide cs 21.4, Pf growth 48h inconclusive
CCC(=O)Nc1ccc2c(c1)C(=O)c1ccccc1C2=O	Shiga toxin inh 76, Cycloheximide cs 36
Cc1cc(C)n(-c2ccc(C(=O)OCC(=O)NC(c3ccccc3)c3ccccc3)cc2)n1	none
Cc1ccc(S(=O)(=O)N(CC(=O)NCc2ccccc2Cl)C(=O)N2CCN(C)CC2)cc1	none (no result: Shiga toxin inh, LmPK inh, Cycloheximide cs)
O=C(C1=C[C@@H](c2ccccc2)C[C@@H](OCCCCO)O1)N1CCN(Cc2ccc3c(c2)OCO3)CC1	Pf growth 96h inconclusive, Pf growth 48h inconclusive
Cc1c(-c2cccc(Cl)c2)nc2ccccc2c1C(=O)NC1CC1	Pf growth 96h 10µM
N#Cc1ccc(-c2ccc(OCC(=O)NCCCN3CCCC3=O)cc2)cc1	none
COc1ccc(OC)c(Nc2nc(-c3ccncc3)nc3ccccc23)c1	Pf growth 96h 1.85µM, Pf growth 48h 1.85µM
CS(=O)(=O)N1N=C(c2ccco2)CC1c1ccc(Cl)cc1Cl (configuration not stated)	Pf growth 96h 5.22µM
COc1ccc(S(=O)(=O)NCC2CCCN(Cc3cn(C)nc3C)C2)cc1 (configuration not stated)	none
O=C(CNC1CCCC1)Nc1ccc(N2CCCCCC2)cc1	Shiga toxin inh 82.8, Cycloheximide cs 56.4
CCN1CCN(S(=O)(=O)c2ccc(Cl)c(C(=O)NC(C)(C)C)c2)CC1	none
COC(=O)C(C)Oc1ccc(-c2nccc(-c3ccccn3)n2)cc1 (configuration not stated)	Cycloheximide cs 16
CCOc1ccc2ccccc2c1/C=N/NC(=O)c1ccncc1	none
Cc1c(NC(=S)NC(=O)c2cccc(Br)c2)c(=O)n(-c2ccccc2)n1C	Pf growth 96h inconclusive
CC(=O)C[C@H](c1ccccc1)c1c(O)c2ccccc2oc1=O	none (no result: LmPK inh, Pf growth 96h, Pf growth 48h)
COc1ccc2[nH]c(C(=O)N3CCN(Cc4ccccc4)CC3)cc2c1OC	none
Cc1ccc(-n2ncc(Br)c(Br)c2=O)cc1	none
O=C(COC(=O)CCSc1ccc(Cl)cc1)NCc1ccccc1	none
CCN(CC(=O)Nc1ccc(NC(C)=O)cc1)C(=O)c1oc2c(ccc3ccccc32)c1C	Pf growth 96h 11.7µM, Pf growth 48h inconclusive (no result: Shiga toxin inh, LmPK inh, Cycloheximide cs)
CCN(CC)CCCNC(=O)c1ccc(CS(=O)(=O)c2ccccc2OC)o1	Pf growth 96h inconclusive
O=S(=O)(c1ccc(N2CCN(c3ccc(F)cc3)CC2)cc1)N1CCCC1	none
CC(=O)Nc1sc(N/N=C/c2ccc(N(C)C)cc2)nc1-c1ccc(C)cc1	Shiga toxin inh 58, Pf growth 96h 4.7µM, Cycloheximide cs 25, Pf growth 48h 2.1µM
O=C(C1=C[C@@H](c2ccccc2)C[C@@H](OCc2ccc(CO)cc2)O1)N1CCOCC1	none
CSc1ccc(/C=C/C(=O)OCC(=O)c2ccc[nH]2)cc1	none (no result: Shiga toxin inh, LmPK inh, Cycloheximide cs)
CS(=O)(=O)Nc1ccc(C2=NN(C(=O)c3ccco3)C(c3ccccc3F)C2)cc1 (configuration not stated)	Pf growth 96h inconclusive, Pf growth 48h inconclusive
N#Cc1ccc(-c2cccnc2)nc1SCC(=O)Nc1sc2c(c1C#N)CCC2	Pf growth 96h 1.47µM, Pf growth 48h inconclusive
CCOC(=S)SCC(=O)Nc1nc(-c2ccccc2)cs1	Pf growth 96h inconclusive, Pf growth 48h inconclusive
CC(=O)c1ccc(NC(=O)CSc2n[nH]c(-c3cccnc3)n2)cc1	none
O=C(NCCc1c[nH]c2ccccc12)C(=O)Nc1ccccc1	Pf growth 96h inconclusive, Cycloheximide cs 29
CCn1cc(S(=O)(=O)N2CCc3ccccc3C2)cn1	none
Clc1ccc(-c2noc(CN3CCOCC3)n2)cc1	Shiga toxin inh 68.5, Cycloheximide cs 56.6
COc1c(/C=N/Nc2ccc(C(=O)O)cc2)c(CCN(C)C(C)=O)cc2c1OCO2	Shiga toxin inh 70, Cycloheximide cs 25
COc1ccc(NC(=O)c2cccnc2SC)cc1OC	none
C=C1CCN(C(CC(C)C)C(=O)Nc2ccc(OC)cc2)S(=O)(=O)c2ccccc21 (configuration not stated)	none (no result: LmPK inh, Pf growth 96h, Pf growth 48h)
N#CC1=C(N)N2C(=C(C#N)C1c1cccc(Br)c1)Nc1ccccc12 (configuration not stated)	Pf growth 96h inconclusive
CCC(C)(C)C1CCC2(CC1)NC(=O)N(CC(=O)N1CCN(C(=O)c3ccco3)CC1)C2=O (configuration not stated)	Pf growth 48h inconclusive (no result: Shiga toxin inh, LmPK inh, Cycloheximide cs)
O=C(Nc1ccccc1N1CCOCC1)C1CCN(S(=O)(=O)c2ccccc2F)CC1	Pf growth 96h inconclusive, Pf growth 48h inconclusive
O=C(OCC#CCSc1nc2ccccc2o1)c1ccco1	Shiga toxin inh 31, Cycloheximide cs 13
O=C1CN(C(=O)CSc2nc(-c3ccc(Cl)cc3)cs2)c2ccccc2N1	Pf growth 96h inconclusive, Pf growth 48h inconclusive
